A selection: hits, their analogues and other compounds. The true share with any hit is near 3.5%.
GPR151 ag = activators of human GPR151, primary screen, cell-based, PathHunter beta-arrestin, luminescence; actives 1% (n = 650,000); AID 1508602, 2020; G-protein coupled receptor 151 (Homo sapiens), Q8TDV0; PathHunter beta-arrestin GPR151 cells; activation, % at 11.2 µM; in the data active means activation above about 4.9%;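 further: 0% = median of compound wells and 100% = cells with positive control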
FBW7 activator = FBW7 E3 ligase activators, primary screen, biochemical, AlphaScreen, human; normalized activity (activation), % at 26.1 µM; actives 0.13% (n = 650,000); AID 1259310, 2017; AlphaScreen FBW7–phospho-cyclin E peptide binding, activator screen; in the data active means normalized activity above about 1.9%;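 further: purified mutant Fbw7 with reduced substrate affinity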
TEAD-YAP block = TEAD-YAP interaction inhibition, primary screen, TEAD-YAP interaction inhibitor project, luminescence, HEK-TIYL cells. TEAD-Gal4/YAP UAS-luciferase luminescence. inhibition, % at 9.12 µM. actives 1.4% (n = 640,000). AID 1259422, 2018; in the data active means inhibition above about 32%;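 further: 0% = median of test compound wells and 100% = reference inhibitor wells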
MITF inh = MITF inhibitors, primary screen, biochemical, AlphaScreen, human; Microphthalmia-associated transcription factor (Homo sapiens), O75030; AlphaScreen MITF homodimerization, bead proximity signal; inhibition, % at 2.6 µM; actives 0.91% (n = 650,000); in the data active means inhibition above about 50%;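 further: 0% = vehicle wells with protein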
Starred values were filed as active, the others as inactive.

SMILES	GPR151 ag	FBW7 activator	TEAD-YAP block	MITF inh
Cc1cccc(C(=O)Nc2c(C(=O)N3CCCCC3)cnn2-c2ccccc2)c1	2	0	13	6
Cc1ccc2c(c1)cc1c(=O)n(CC(=O)Nc3ccc(C)c(F)c3)ncn12	0	0	0	4
CC(C)n1cnc2c(NCc3nc4ccccc4[nH]3)nc(Nc3ccccc3)nc21	-1	0	64*	-5
CCN(CC)c1ccc2cc(C(=O)Nc3cccc(C)c3)c(=N)oc2c1	0	2.4*	-2	18
C/C(CC(=O)Nc1cccc(C(F)(F)F)c1)=N\NC(=O)c1ccc2ccccc2c1	0	0	51*	7
Cc1ccc(NC(=O)c2cnc(SCC(=O)N3CCCC3)n(C)c2=O)cc1	-4	0	-9	14
O=C(NCc1nc2ccccc2[nH]1)c1cccc(-c2ccc(N3CCOCC3)nc2)c1	4	0	43*	3
O=C(Nc1c2c(nn1-c1ccc(F)cc1)CSC2)c1cc([N+](=O)[O-])ccc1Cl	0	0	86*	4
O=C(c1cccc(-c2ccco2)c1)N1CCC2(CC1)CC2C(=O)N1CCc2ccccc2C1 (stereo not drawn)	0	0	1	6
CCOc1ccc(-n2nc(C(=O)NCCCN(CC)c3cccc(C)c3)c3ccccc3c2=O)cc1	0	0	12	13
COC(=O)c1ccc(C(=O)Nc2nc3cc([N+](=O)[O-])c(C)cc3s2)cc1	0	1	-6	14
O=C1CCCC2=C1C(c1ccc(Cl)c(Cl)c1)Nc1ccc(C(=O)c3ccccc3)cc1N2 (stereo not drawn)	0	0	50*	4
CCc1nnc(NC(=O)c2ccc(OC)cc2)s1	-7	0	40*	18
CN=c1scc(-c2ccccc2Br)n1/N=C/c1ccc(O)cc1O	-3	0	96*	6
Cc1ccc2c(c1)c(=O)c(S(=O)(=O)c1ccccc1)cn2CC(=O)Nc1ccccc1	0	0	-7	-13
Cc1cc(NCc2cccc(C(F)(F)F)c2)nc(N2CCCC2CO)n1 (stereo not drawn)	3	0	42*	0
Oc1cccc(-c2cnc3ccc(NC4CCOCC4)nn23)c1	0	2.2*	33*	9
COc1ccc(-c2nc(NCCCN3CCCC3=O)c3ncn(CCN4CCCC4=O)c3n2)cn1	0	0	1	-5
O=C1CCCN1CCCNc1cc(N2CCOCC2)ncn1	0	0	-4	1
O=c1c2ccccc2c2ccccc2c(=O)n1-c1ccc(F)cc1	-2	0	-6	-3
COc1cccc(N=c2c([N+](=O)[O-])nn(-c3ccc(Cl)cc3)n2O)c1	0	0	10	2
CCOC(=O)C1CCCCN1Cc1ccc(OC)c(C)c1OC (stereo not drawn)	0	0	0	42
Cc1onc(-c2ccccc2Cl)c1C(=O)Nc1ccccc1C(=O)Nc1ccccc1	2	0	33*	-13
Cc1c(C(=O)Nc2cccc(F)c2)nnn1-c1ccccc1F	-2	0	43*	-1
CCOC(=O)c1csc2c1CCC(Br)(Br)C2=O	0	0	5	17
SMILES	GPR151 ag	FBW7 activator	TEAD-YAP block	MITF inh
O=C(CSc1nncs1)Nc1ccc(OCc2ccccc2)cc1	4	12*	-22	-15
CCCCC(=O)NC(c1cccc([N+](=O)[O-])c1)c1ccc2cccnc2c1O (stereo not drawn)	-2	-1	88*	55*
O=C(CSc1nc(-c2ccccc2)ns1)N1CCCCCC1	-2	0	39*	9
CC1(C)CC(N2CCCC2)=CC(=[N+]2CCCCC2)C1	0	0	70*	20
c1c2c(cc3sc(N4CCCC4)nc13)OCCO2	-8	0	72*	-1
O=C(NCc1ccc(F)cc1)c1cc([N+](=O)[O-])ccc1Cl	1	0	8	6
O=C(NC1CC1)c1ccc(-c2nc(NCCO)c3ncn(C4CCCCC4)c3n2)cc1	1	0	11	19
CN(C)CCN1CCN(c2ccnc3cc4ccccc4cc23)CC1	0	0	44*	-11
O=C(c1cc(COc2ccc3ncccc3c2)on1)N1CCCC(OCc2ccccn2)C1 (stereo not drawn)	2	0	39*	6
COc1ccc2c(c1)C=C/C(=C\c1cccc[n+]1C)N2C	2	0	80*	11
COc1cc(Br)c(CN(C)CCN(C)C)cc1OC	1	0	-3	-16
COc1ccccc1N1CCN(c2c(-c3ccc(C)cc3)c(=O)c2=O)CC1	4	0	71*	-3
COc1ccc(-c2nnc3ccc(SCc4ccc(F)cc4)nn23)cc1OC	4	0	4	-9
Cc1ccc2nc(-c3ccccc3)c(-c3ccccc3)nc2c1	1	1	2	-2
COc1ccc(CCNC(=O)c2cc(-c3cccc(OC)c3)nc3ccccc23)cc1	-2	1	9	0
CCOC(=O)c1cc2c(c(CSc3nc4ccccc4c(=O)n3Cc3ccccc3)c1)OCOC2	-1	0	-6	-8
CCCNc1nc(-c2cccc(N)c2)nc2c1ncn2-c1ccsc1	0	0	53*	19
Cc1cccc(NC(c2ccc(C(F)(F)F)cc2)c2ccc3cccnc3c2O)n1 (stereo not drawn)	-1	-1	77*	7
O=C(Nc1ccc([N+](=O)[O-])cc1)Nc1ccon1	1	0	62*	16
NC(=O)c1c(NC(=O)c2ccc(Br)o2)sc2c1CCCCC2	-4	0	85*	-5
CN1/C(=C\C=N\NC2=NCCCCC2)C(C)(C)c2ccccc21	0	0	10	-12
CCOc1c(Cl)cc(C(=O)OCC(=O)N2c3ccccc3NC(=O)C2(C)C)cc1OC	-1	0	32*	14
CC(=O)c1ccc(NC2=C(Cl)C(=O)c3ccccc3C2=O)cc1	-1	0	49*	2
COC(=O)CSc1nnc(-c2ccc(C(C)(C)C)cc2)o1	-1	0	66*	1
Fc1ccccc1-c1cnn2c(N3CCOCC3)ccnc12	-5	0	64*	-66
SMILES	GPR151 ag	FBW7 activator	TEAD-YAP block	MITF inh
COc1cccc(/C=N\Nc2cc(C)nc(-c3ccccc3O)n2)c1O	0	0	39*	8
Nc1c(C(=O)NCc2ccccc2)nnn1Cc1cccc(C(F)(F)F)c1	0	0	48*	-11
COc1ccc(CN2CCSCC2)c(OC)c1	-1	0	-2	0
O=C1/C(=C/c2ccncc2)CCC/C1=C\c1ccncc1	0	0	59*	-2
CCc1c(C)nc2sc(C(=O)c3ccc(Br)cc3)c(N)c2c1C	0	0	1	-13
Oc1ccc(CCNc2ncnc3nc(-c4ccccc4)[nH]c23)cc1	-1	0	21	9
